# In PubChem BioAssay (Tox21):
# Results filed as inconclusive are left out. Unmarked numbers belong to inactive results. Calls of active or inactive are those of the source. Calls follow the shape of the dose curve; as a rule, active = well fitted activation curve with a large enough effect in the repeat runs; inconclusive = weak or mixed curves; inactive = flat fitted curve, though single readings scatter.
# Assay: A CellTox Green Cytotoxicity Assay to monitor cytotoxicity in HEK293 cells - 16 hour (AID 1224888); also: nearly all actives have a fitted effect of over 35% in size
# Details: CellTox Green fluorescence; series mostly up to 76.8 µM; activity change: at the top concentration
# Text: National Center for Advancing Translational Sciences [NCATS]
# NIH Chemical Genomics Center [NCGC]
# U.S. Environmental Protection Agency [EPA]
# National Institutes of Environmental Health Sciences [NIEHS]
# National Toxicology Program [NTP]
# Cell-based models are critical for drug discovery. Determining the natural cytotoxic effects resulting from test compounds is an essential research activity. A CellTox Green Cytotoxicity Assay to monitor cytotoxicity in real time of continues cell culture during 40 hours of the compound treatment was used to screen Tox21 10K library compounds in Hek293 cells. CellTox Green Cytotoxicity Assay is a nonlytic, homogeneous, biofluorescent method to measure cytotoxicity in cell culture after experimental manipulation. The assay system uses a proprietary asymmetric cyanine dye that is excluded from viable cells but preferentially stains the dead cell's DNA. […] Viable cells produce no appreciable increases in fluorescence. Therefore, the fluorescence signal produced by the binding interaction with dead cell DNA is proportional to cytotoxicity.
# The mixture of Hek293 cell suspension and reagents were dispensed at 600cells/6 ul/well in 1536-well tissue culture treated black solid bottom plates using a Multidrop dispenser. After the assay plates were incubated at a 37 C/5% CO2 incubator for 5 hours, 23 nL of compounds dissolved in DMSO, positive and negative controls was transferred to the assay plate by a pintool work station. The plates were incubated at 37 C for 40 hours. The fluorescence intensity were measured at 0h, 8h, 16h, 24h, 32h and 40h time points using ViewLux plate reader during compound treatment.
# % is scaled to controls: 0 for no effect and ±100 for the full control effect; potency is read from the fitted curve at half-maximal effect.
Structure (SMILES),activity change,Potency
C[C@@H]1CN(c2c(F)c(F)c3c(=O)c(C(=O)O)cn(C4CC4)c3c2F)C[C@H](C)N1,"1.09% [at 15.8 µM, stronger effect = higher value]",–
NCCC(O)(P(=O)(O)O)P(=O)(O)O,"0.0545% [at 35.3 µM, stronger effect = higher value]",–
COc1cc(N)c(Cl)cc1C(=O)NC1CCN(Cc2ccccc2)CC1,"4.95% [at 35.3 µM, stronger effect = higher value]",–
CCOC(=O)NCCC[Si](OCC)(OCC)OCC,-1.44%,–
CNCCC(Oc1ccccc1OC)c1ccccc1 (stereo not given),"-0.962% [at 35.3 µM, stronger effect = higher value]",–
OCC(CBr)(CBr)CBr,-1.81%,–
OCCN1CCN(CCO)CC1,-12.4%,–
NC1=NCC2c3ccccc3Cc3ccccc3N12 (stereo not given),"-22% [at 35.3 µM, stronger effect = higher value]",–
c1ccc(CN(CC2=NCCN2)c2ccccc2)cc1,"-15.3% [at 35.3 µM, stronger effect = higher value]",–
Cc1ccc([N+](=O)[O-])c(N)c1,-7.28%,–
N#Cc1ccc(C(c2ccc(C#N)cc2)n2cncn2)cc1,"-11.2% [at 35.3 µM, stronger effect = higher value]",–
CCCCN1C[C@H](O)[C@@H](O)[C@H](O)[C@H]1CO,"-10.6% [at 35.3 µM, stronger effect = higher value]",–
CC1(C)C(=O)N(Cl)C(=O)N1Br,2.2%,–
Nc1ccc2ccccc2c1S(=O)(=O)O,-0.855%,–
CC(C)=CCC[C@](C)(O)[C@@H]1CC=C(C)CC1,17.7%,–
CCN1CC(CCN2CCOCC2)C(c2ccccc2)(c2ccccc2)C1=O (stereo not given),"4.01% [at 35.3 µM, stronger effect = higher value]",–
COc1ccc2nc(NC(=O)Nc3ccccc3)sc2c1,"39.4% [at 35.3 µM, stronger effect = higher value]",–
CC(C)O,13.9%,–
CCCCOc1cc(C(=O)NCCN(CC)CC)c2ccccc2n1,"13.3% [at 35.3 µM, stronger effect = higher value]",–
O=C1CCCCC1C1CCCCC1 (stereo not given),2.15%,–

Structure (SMILES),activity change,Potency
O=c1oc2c(O)c(O)cc3c(=O)oc4c(O)c(O)cc1c4c23,"13% [at 15.8 µM, stronger effect = higher value]",–
CC(C)C(=O)OC/C=C/c1ccccc1,2.32%,–
OCCN(CCO)CCN(CCO)CCO,-3.83%,–
CCOC(=O)C1CC(=O)C(=C(O)C2CC2)C(=O)C1 (stereo not given),20%,–
CCCCCCCCCCCCOCCOS(=O)(=O)O,–,21.9 µM (active)
CCOc1ccccc1N,9.77%,–
OCc1ccccc1O,"-12% [at 35.3 µM, stronger effect = higher value]",–
Cc1cc(NS(=O)(=O)c2ccc(N)cc2)nc(C)n1,"-14.1% [at 35.3 µM, stronger effect = higher value]",–
C=C(C)C(=O)OCCOP(=O)(O)O,-9.85%,–
COc1ccccc1OCC(O)COC(N)=O (stereo not given),"3.74% [at 35.3 µM, stronger effect = higher value]",–
CC(=O)Nc1ccc(C)c(Cl)c1,6.86%,–
CC/C=C\CCOC(=O)C(C)C,0.337%,–
CC(C)C1=CC2=CC[C@@H]3[C@](C)(CCC[C@@]3(C)C(=O)O)[C@H]2CC1,7.87%,–
Cn1cnc2c(F)c(Nc3ccc(Br)cc3Cl)c(C(=O)NOCCO)cc21,"-1.26% [at 35.3 µM, stronger effect = higher value]",–
Cc1ccc(C(C)C)cc1O,16.4%,–
CCN(CCCc1ccccc1)CCCc1ccccc1,"0.779% [at 35.3 µM, stronger effect = higher value]",–
Cc1ccccc1C(=O)Nc1ccc(C(=O)N2CCCC(O)c3cc(Cl)ccc32)c(C)c1 (stereo not given),"1.65% [at 35.3 µM, stronger effect = higher value]",–
CCc1nnc(NS(=O)(=O)c2ccc(N)cc2)s1,"-12.9% [at 35.3 µM, stronger effect = higher value]",–
CC(C)(C)c1cccc(O)c1,2.55%,–
CC(C)CC(=O)OCc1ccccc1,7.96%,–
